Targets with a hit are over-represented here; the source holds about 8,800 in all. About 0.5% of all pairs of compound and target were hits. A number with no mark means an inactive call.
Columns and labels:
Assay in all cases: log2 fold change, soluble protein after heating vs DMSO (PISA); higher = thermal stabilisation; K562 lysate, 10 uM; active = over 0.2 and 3.5 SD of the protein, either way, in both replicates (recomputed)
lapatinib = compound: CS(=O)(=O)CCNCc1ccc(-c2ccc3ncnc(Nc4ccc(OCc5cccc(F)c5)c(Cl)c4)c3c2)o1 [lapatinib]
Method in brief: (§1)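 Log-two fold change in thermal stability relative to solvent controls is reported from duplicates. For each sample, crude K562 extract from dounce-homogenised pellets in PBS pH 7.4 with 1 mM MgCl2, at 1 mg/mL protein, was treated with 10 μM compound for 30 min. Aliquots heated for 3 min across 48°C-58°C were pooled, brought to 0.5% NP-40 at 4°C and cleared at 21,000xg for 90 min. The supernatant was quantified by TMTpro 16plex LC-MS/MS with channel sums equalised.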

pictilisib = compound: CS(=O)(=O)N1CCN(Cc2cc3nc(-c4cccc5[nH]ncc45)nc(N4CCOCC4)c3s2)CC1 [pictilisib]
Method in brief: as §1

crizotinib = compound: C[C@@H](Oc1cc(-c2cnn(C3CCNCC3)c2)cnc1N)c1c(Cl)ccc(F)c1Cl [crizotinib]
Method in brief: as §1

[1] = compound: C[C@H](C1=CC=C(C=C1)C(=O)NC2=C3C=CNC3=NC=C2)N
Method in brief: as §1

duvelisib = compound: C[C@H](Nc1ncnc2nc[nH]c12)c1cc2cccc(Cl)c2c(=O)n1-c1ccccc1 [duvelisib]
Method in brief: as §1

gandotinib = compound: Cc1cc(Nc2cc(CN3CCOCC3)c3nc(C)c(Cc4ccc(Cl)cc4F)n3n2)n[nH]1 [gandotinib]
Method in brief: as §1

tozasertib = compound: Cc1cc(Nc2cc(N3CCN(C)CC3)nc(Sc3ccc(NC(=O)C4CC4)cc3)n2)n[nH]1 [tozasertib]
Method in brief: as §1

doramapimod = compound: Cc1ccc(-n2nc(C(C)(C)C)cc2NC(=O)Nc2ccc(OCCN3CCOCC3)c3ccccc23)cc1 [doramapimod]
Method in brief: as §1

bafetinib = compound: Cc1ccc(NC(=O)c2ccc(CN3CC[C@H](N(C)C)C3)c(C(F)(F)F)c2)cc1Nc1nccc(-c2cncnc2)n1 [bafetinib]
Method in brief: as §1

[2] = compound: Cc1cccc(CC(=O)N2CCc3c2ccc(-c2cn(C)c4ncnc(N)c24)c3F)n1
Method in brief: as §1

Chain of UniProt Q3T8J9 (Q3T8J9 whole entry, looked up): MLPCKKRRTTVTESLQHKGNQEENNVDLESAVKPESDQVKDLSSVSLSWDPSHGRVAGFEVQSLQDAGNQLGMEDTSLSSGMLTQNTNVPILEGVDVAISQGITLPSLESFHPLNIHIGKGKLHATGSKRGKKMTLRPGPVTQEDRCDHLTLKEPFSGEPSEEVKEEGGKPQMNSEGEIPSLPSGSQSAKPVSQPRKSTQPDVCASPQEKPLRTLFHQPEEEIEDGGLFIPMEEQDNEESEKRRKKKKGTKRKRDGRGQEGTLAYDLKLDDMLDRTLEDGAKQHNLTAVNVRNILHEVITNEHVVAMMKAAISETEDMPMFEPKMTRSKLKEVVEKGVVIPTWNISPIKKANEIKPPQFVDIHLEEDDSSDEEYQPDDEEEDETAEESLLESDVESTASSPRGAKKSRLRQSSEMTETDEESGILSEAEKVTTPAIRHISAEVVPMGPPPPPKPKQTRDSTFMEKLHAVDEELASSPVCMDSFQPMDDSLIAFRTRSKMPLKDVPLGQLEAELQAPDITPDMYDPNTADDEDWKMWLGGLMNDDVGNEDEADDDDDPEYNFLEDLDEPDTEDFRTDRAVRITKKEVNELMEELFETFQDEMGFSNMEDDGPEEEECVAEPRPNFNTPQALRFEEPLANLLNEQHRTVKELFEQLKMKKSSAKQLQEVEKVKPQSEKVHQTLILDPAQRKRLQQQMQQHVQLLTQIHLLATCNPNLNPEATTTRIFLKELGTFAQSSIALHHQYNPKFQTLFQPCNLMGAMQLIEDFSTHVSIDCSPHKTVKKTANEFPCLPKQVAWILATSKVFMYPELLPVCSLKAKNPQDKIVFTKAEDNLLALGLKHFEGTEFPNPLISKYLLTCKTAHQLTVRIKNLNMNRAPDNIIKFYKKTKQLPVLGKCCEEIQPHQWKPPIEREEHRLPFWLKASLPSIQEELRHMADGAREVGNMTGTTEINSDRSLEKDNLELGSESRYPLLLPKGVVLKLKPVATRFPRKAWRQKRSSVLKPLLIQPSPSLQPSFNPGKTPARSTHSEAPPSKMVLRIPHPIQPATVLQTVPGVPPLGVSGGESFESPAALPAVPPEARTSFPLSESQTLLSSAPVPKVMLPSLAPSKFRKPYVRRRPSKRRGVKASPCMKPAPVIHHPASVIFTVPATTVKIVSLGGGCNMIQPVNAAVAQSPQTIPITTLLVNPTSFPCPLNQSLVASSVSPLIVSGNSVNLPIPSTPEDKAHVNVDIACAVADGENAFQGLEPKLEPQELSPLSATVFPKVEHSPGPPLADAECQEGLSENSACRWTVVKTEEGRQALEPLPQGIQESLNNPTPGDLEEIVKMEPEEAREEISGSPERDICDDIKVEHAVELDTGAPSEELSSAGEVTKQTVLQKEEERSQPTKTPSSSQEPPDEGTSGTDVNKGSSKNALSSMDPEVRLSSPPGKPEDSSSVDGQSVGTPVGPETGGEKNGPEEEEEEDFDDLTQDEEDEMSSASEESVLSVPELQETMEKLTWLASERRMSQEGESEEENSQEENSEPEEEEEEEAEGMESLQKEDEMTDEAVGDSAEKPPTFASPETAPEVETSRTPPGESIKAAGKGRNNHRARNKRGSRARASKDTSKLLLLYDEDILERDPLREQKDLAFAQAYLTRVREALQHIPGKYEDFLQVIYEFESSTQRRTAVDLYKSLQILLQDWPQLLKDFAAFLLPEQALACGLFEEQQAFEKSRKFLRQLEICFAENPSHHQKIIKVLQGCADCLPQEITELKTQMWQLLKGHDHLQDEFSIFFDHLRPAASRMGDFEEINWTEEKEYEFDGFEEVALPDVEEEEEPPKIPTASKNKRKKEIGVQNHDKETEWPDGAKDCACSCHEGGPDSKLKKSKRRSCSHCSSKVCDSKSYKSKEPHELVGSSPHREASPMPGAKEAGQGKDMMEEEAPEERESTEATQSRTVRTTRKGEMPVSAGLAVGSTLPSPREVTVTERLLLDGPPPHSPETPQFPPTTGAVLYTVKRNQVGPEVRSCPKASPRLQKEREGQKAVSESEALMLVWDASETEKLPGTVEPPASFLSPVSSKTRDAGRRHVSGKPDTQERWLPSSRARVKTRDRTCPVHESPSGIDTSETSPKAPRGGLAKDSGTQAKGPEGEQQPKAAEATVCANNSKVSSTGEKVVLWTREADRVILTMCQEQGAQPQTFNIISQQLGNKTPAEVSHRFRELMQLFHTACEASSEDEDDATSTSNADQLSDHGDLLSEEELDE
Chain of UniProt Q9NVX7 (Q9NVX7 whole entry, looked up): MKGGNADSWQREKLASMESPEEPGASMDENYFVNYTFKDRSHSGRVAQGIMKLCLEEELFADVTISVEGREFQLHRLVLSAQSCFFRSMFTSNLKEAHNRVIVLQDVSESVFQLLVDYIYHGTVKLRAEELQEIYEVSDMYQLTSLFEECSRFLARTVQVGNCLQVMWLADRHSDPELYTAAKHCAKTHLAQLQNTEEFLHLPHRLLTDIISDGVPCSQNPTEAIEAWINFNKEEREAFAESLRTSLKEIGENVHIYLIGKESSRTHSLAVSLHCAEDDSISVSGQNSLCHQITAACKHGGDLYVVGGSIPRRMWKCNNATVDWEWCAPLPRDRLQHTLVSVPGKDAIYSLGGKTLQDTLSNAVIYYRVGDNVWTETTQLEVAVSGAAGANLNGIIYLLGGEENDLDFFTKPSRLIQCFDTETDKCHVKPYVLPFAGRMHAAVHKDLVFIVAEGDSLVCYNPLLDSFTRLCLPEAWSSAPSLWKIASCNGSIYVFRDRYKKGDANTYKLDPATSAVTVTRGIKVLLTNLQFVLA
Chain of UniProt Q9H6D7 (Q9H6D7 whole entry, looked up): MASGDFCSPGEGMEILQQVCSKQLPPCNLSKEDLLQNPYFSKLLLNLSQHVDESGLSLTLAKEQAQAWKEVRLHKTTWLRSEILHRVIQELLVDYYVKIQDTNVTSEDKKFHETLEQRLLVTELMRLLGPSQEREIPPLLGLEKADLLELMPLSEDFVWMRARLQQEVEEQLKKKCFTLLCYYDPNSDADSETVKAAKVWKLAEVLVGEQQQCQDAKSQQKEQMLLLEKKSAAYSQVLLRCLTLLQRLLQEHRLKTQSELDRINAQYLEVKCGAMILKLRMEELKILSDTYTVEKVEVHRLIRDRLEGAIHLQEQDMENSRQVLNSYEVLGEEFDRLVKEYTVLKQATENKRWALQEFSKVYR
Chain of UniProt Q8NEC7 (Q8NEC7 whole entry, looked up): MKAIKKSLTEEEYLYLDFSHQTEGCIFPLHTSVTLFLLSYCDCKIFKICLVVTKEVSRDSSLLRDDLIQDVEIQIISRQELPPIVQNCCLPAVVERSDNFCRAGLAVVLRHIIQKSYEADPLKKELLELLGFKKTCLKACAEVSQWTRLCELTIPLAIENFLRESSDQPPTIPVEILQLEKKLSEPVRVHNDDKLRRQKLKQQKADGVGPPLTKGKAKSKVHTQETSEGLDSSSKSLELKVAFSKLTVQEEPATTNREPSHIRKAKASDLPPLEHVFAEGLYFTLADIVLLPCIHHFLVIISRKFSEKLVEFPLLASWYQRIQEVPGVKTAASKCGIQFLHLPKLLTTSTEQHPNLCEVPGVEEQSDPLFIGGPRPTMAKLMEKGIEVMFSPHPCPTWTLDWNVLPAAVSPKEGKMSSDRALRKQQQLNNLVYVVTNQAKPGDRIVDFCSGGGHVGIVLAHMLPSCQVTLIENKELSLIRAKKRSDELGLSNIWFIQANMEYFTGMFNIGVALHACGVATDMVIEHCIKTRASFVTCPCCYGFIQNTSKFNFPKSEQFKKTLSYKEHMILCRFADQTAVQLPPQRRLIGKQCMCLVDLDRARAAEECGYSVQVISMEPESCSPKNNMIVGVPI
Chain of UniProt Q9BQQ3 (Q9BQQ3 whole entry, looked up): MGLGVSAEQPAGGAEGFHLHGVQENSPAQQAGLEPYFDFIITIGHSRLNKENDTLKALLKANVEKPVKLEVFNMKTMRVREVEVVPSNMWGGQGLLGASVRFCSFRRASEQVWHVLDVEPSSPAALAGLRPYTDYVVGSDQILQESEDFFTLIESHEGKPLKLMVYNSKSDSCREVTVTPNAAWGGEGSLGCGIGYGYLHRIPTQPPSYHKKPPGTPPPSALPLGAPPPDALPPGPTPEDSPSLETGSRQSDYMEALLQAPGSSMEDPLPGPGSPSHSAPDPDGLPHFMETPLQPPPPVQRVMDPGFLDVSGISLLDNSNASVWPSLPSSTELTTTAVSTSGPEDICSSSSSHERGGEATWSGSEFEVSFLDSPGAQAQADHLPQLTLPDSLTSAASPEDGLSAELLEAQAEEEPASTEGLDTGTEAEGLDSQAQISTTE
Chain of UniProt Q96SY0 (Q96SY0 whole entry, looked up): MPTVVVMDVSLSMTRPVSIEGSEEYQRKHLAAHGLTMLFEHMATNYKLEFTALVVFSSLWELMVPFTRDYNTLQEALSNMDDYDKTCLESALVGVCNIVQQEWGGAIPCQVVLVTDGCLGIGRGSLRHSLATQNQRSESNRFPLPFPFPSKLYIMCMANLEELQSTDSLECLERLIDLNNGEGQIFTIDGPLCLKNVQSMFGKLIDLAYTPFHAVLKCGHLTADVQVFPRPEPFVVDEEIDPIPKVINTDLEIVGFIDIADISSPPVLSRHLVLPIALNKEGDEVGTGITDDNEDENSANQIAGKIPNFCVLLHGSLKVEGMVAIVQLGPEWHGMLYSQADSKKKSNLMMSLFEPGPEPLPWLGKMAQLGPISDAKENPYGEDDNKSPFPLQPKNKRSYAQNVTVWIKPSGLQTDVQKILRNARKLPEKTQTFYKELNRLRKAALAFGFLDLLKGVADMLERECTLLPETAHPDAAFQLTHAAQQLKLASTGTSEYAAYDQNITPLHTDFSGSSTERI
Chain of UniProt P62873 (P62873 whole entry, looked up): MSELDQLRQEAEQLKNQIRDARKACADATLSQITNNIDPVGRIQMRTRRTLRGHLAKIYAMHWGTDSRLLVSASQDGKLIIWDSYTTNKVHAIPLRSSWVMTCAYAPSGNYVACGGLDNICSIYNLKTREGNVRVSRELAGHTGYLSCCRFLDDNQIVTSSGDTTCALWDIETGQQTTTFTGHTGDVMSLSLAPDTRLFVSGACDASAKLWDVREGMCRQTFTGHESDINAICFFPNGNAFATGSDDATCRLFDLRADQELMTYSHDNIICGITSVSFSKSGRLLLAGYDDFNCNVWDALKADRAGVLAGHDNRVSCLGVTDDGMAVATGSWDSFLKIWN

Target	log2 fold change (lapatinib)	log2 fold change (pictilisib)	log2 fold change (crizotinib)	log2 fold change [1]	log2 fold change (duvelisib)	log2 fold change (gandotinib)	log2 fold change (tozasertib)	log2 fold change (doramapimod)	log2 fold change (bafetinib)	log2 fold change [2]
GLB1 (UniProt P16278)	-0.02	0.001	-0.003	-0.017	0.004	0.012	-0.084	0.016	-0.03	0.008
ISCA1 isoform 2 (UniProt Q9BUE6)	0.054	-0.08	-0.011	0.343 (active)	0.012	-0.132	-0.004	0.011	0.067	-0.223
KBTBD4 isoform 2 (UniProt Q9NVX7)	0.03	-0.015	-0.038	-0.075	0.056	0.109	-0.068	-0.023	-0.013	0.047
GNB1 (UniProt P62873)	0.054	-0.022	-0.106	-0.114	0.003	0.04	-0.023	0.079	0.123	0.04
KDM1A (UniProt O60341)	-0.01	-0.029	-0.036	-0.055	-0.025	-0.056	-0.031	0.015	-0.016	0.025
INTS3 (UniProt Q68E01)	-0.05	-0.005	-0.016	0.02	-0.005	-0.104	0.018	0.106	-0.07	-0.052
GSTCD (UniProt Q8NEC7)	-0.006	-0.015	-0.037	-0.058	0.09	0.036	-0.037	0	-0.053	0.01
GSK3A (UniProt P49840)	-0.026	0.207	0.069	-0.002	0.016	0.641 (active)	-0.017	0.002	0.008	-0.02
HK1 isoform 2 (UniProt P19367)	0	-0.009	-0.023	-0.026	-0.033	-0.051	0.038	0.039	-0.023	0.029
GON4L (UniProt Q3T8J9)	0.006	-0.04	-0.05	-0.066	-0.045	0.391	-0.054	-0.011	-0.07	0.01
GTF3C5 isoform 3 (UniProt Q9Y5Q8)	-0.009	-0.01	-0.047	-0.014	-0.02	-0.002	-0.012	0.063	-0.047	0.02
HAUS2 (UniProt Q9NVX0)	-0.033	-0.187	-0.055	0.167	0.049	-0.159	0.067	-0.047	0.005	-0.017
HADHA (UniProt P40939)	0.1	0.077	0.063	-0.01	0.037	0.129	-0.013	0.207	0.032	-0.053
KHK isoform 2 (UniProt P50053)	-0.066	-0.015	-0.032	0.248 (active)	0	-0.058	0.018	0.031	0.001	-0.163
ISY1 isoform 1 (UniProt Q9ULR0)	-0.033	0.011	0.01	-0.022	0.019	0.078	-0.035	0.016	-0.013	0.016
HAUS8 (UniProt Q9BT25)	-0.022	-0.02	-0.055	0.057	-0.075	0.045	0.027	-0.007	-0.037	0.027
IRAK4 (UniProt Q9NWZ3)	-0.021	-0.018	0.175	0.012	0.026	-0.082	0	0.011	-0.013	0.012
INTS14 (UniProt Q96SY0)	0	0.016	0.005	0.038	0.012	-0.035	-0.011	-0.012	0.009	-0.027
GTF2H1 (UniProt P32780)	-0.03	-0.017	-0.028	0.032	0.023	0.035	-0.019	-0.001	-0.03	-0.021
HDHD5 (UniProt Q9BXW7)	0.011	0.012	-0.017	-0.147	0.058	-0.005	0.059	0.131	0.033	0.116
IMPDH1 isoform 6 (UniProt P20839)	-0.001	0.01	-0.021	-0.061	-0.013	0.046	0.014	0.033	-0.037	0.064
KEAP1 (UniProt Q14145)	-0.005	-0.023	-0.007	0	0.026	0.019	-0.017	0.01	0	0.008
HAUS4 (UniProt Q9H6D7)	0.021	-0.02	-0.083	-0.063	-0.031	-0.009	0.042	0.043	0.003	0.099
GORASP1 (UniProt Q9BQQ3)	-0.031		0.015	-0.103	-0.018	0.002	-0.087	0.015		-0.028
GYPA, A0A2R8Y7F9		-0.033		-0.562		0.202			-0.029	0.17
IGF2BP3 (UniProt O00425)	0.013	-0.038	-0.031	-0.032	0.017	-0.04	0.001	-0.006	-0.045	0.053
HNRNPUL1 (UniProt M0R247)		0.038		0.014		-0.014			0.008	0.034
ITPRIP (UniProt Q8IWB1)					0.179					
HNRNPD (UniProt D6RF44)			-0.086					0		
HNRNPL, A0A3B3ITJ4	-0.011	-0.002							-0.083	

Reference: the supplement of paper PMC10849652
